Screening data as filed in PubChem BioAssay.
NPSR antag: blocks cAMP signaling of the human neuropeptide S receptor. Q6W5P4. CHO-NPSR cells, cAMP TR-FRET, antagonist mode. Potency, µM (series often up to 38.3 µM), inactives show at the highest dose activity change, negative = inhibition, usual class: inhibitors. 220,000 compounds, 1% hits. AID 1461; note: nearly all actives have a fitted effect of over 50% in size
Tau fluor counter: counter-screen for tau fibril formation inhibitors. tau K18 P301L Alexa594 fluorescence, heparin fibrillization. Potency, µM (top dose mostly 57.7 µM), inactives show top-dose activity change, negative = decrease. 280,000 compounds, 0.93% hits; note: nearly all actives have a fitted effect of over 55% in size
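Human tau K18 P301L (15 uM unlabeled, 0.24 uM Alexa 594-labeled) in 100 mM sodium acetate pH 7 with 20 uM heparin, 6 hr at 37 C. ThT 30 uM added, 1 hr ambient; Alexa 594 FP and total fluorescence read at 555/632 nm.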
Tau FP inhib: tau fibrillization inhibition (FP) | K18 P301L tau heparin fibrillization, Alexa594 FP, 6 h | Potency, µM (top dose mostly 57.7 µM), inactives show at the highest dose activity, negative = inhibition, hits mostly inhibitors | 280,000 compounds, 0.39% hits | P10636; note: nearly all actives have a fitted effect of over 55% in size
Target sequence (P10636 561-689 P618L limits assumed): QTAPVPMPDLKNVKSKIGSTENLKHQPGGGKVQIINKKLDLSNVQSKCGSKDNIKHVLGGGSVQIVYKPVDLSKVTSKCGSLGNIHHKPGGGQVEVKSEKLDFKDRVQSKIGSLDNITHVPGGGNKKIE
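Human tau K18 […] P301L fragment, 15 uM unlabeled plus 0.24 uM Alexa 594-labeled tau (final), with compound and 20 uM heparin in 100 mM sodium acetate pH 7; 6 hr at 37 C, then Alexa 594 FP read.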
ALDH1A1 inh: inhibitors of human aldehyde dehydrogenase 1A1. 220,000 compounds, 7.3% hits. Potency, µM (highest dose often 75.3 µM), for the others: at the top dose activity, negative = inhibition, hits mostly inhibitors. P00352. Purified ALDH1A1, NADH fluorescence, propionaldehyde substrate; active = well fitted inhibition curve with a large enough effect, not every such curve was filed as active; inconclusive = small, poorly fitted or top-dose-only effect, or another doubt; inactive = no such curve, though single readings can be large or run the other way;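 note: plate controls were no enzyme wells and a reference inhibitor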
Tau ThT inhib: blocks human tau fibril formation measured by thioflavin T | P10636 | recombinant tau K18 P301L (four-repeat tau fragment), heparin-induced fibrillization, ThT fluorescence | Potency, µM (doses to about 57.4 µM), inactives show at the top dose activity, negative = inhibition, hits mostly inhibitors | 270,000 compounds, 2.1% hits | AID 1460; note: nearly all actives have a fitted effect of over 55% in size
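Aggregation was driven by heparin (20 uM final) acting on recombinant tau […] bearing P301L in 100 mM sodium acetate pH 7; fibrils were detected with Thioflavin T.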
HPGD inh: blocks human HPGD enzyme activity; 150,000 compounds, 4.3% hits; P15428; Potency, µM, inactives show top-dose activity change, negative = inhibition, actives largely listed as inhibitors; purified HPGD, NADH fluorescence kinetic, PGE2 substrate; active = well fitted inhibition curve with a large enough effect, not every such curve was filed as active; inconclusive = small, poorly fitted or top-dose-only effect, or another doubt; inactive = no such curve, though single readings can be large or run the other way
Target sequence (P15428 whole entry, looked up): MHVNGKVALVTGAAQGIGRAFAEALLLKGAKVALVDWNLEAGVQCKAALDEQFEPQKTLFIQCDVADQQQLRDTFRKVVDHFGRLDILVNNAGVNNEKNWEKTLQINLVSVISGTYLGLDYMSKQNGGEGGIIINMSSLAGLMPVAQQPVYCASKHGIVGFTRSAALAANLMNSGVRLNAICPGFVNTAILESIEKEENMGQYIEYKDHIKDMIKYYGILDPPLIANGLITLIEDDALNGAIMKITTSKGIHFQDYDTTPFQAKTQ
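20 nM HPGD preincubated 15 min at room temperature with compound in 50 mM Tris-HCl pH 8, 0.01% Tween 20. Started with 1 mM NAD+ and 30 uM prostaglandin E2; NADH fluorescence (360/450 nm) read 5 times over 30-s intervals, last minus first.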
Starred values were filed as active, the others as inactive; ? = inconclusive; / = no result given; [ ] = dose if it differs, or a comment. This is a sample that favours compounds with a hit; in the whole collection about 9.5% have one here. Unless noted, calls come from the whole dose curve; as a rule, active = well fitted curve in the direction sought with a large enough effect; inconclusive = small, poorly fitted or top-dose-only effect, or another doubt; inactive = no such curve, though single readings can be large; an effect the other way counts as inactive or inconclusive. Unless noted, % is set by controls: 0 for no effect and ±100 for the full control effect; potency is the fitted concentration of half-maximal effect.

SMILES	NPSR antag	Tau fluor counter	Tau FP inhib	ALDH1A1 inh	Tau ThT inhib	HPGD inh
COc1cccc(/C=C(/C#N)c2ccc(Cl)cc2)c1OCc1cccc(C(=O)O)c1	?	2%	-4%	-8%	-8%	/
O=C(NNC(=S)Nc1ccc(Cl)cc1)c1ccccc1OC(F)F	0%	-25%	3%	20µM*	?	-14%
COc1ccc(NC(=O)CC2C(=O)N(c3cccc(C)c3)C(=O)N2Cc2cccnc2)cc1 (stereo unspecified)	/	-1%	0%	/	4%	/
CCOC(=O)N1CCC(N(CCN(C)C)C(=S)Nc2cc(C)cc(C)c2)CC1	-4%[46.1 µM]	-9%	-1%	2%	-9%	6%
COc1ccc(Cl)cc1C(=O)CSc1nnnn1C1CCCCC1	-20%[46.1 µM]	-20%	4%	5µM*	-15%	-26%
CCCCC(CCC(=O)Nc1ccc(C(=O)OC)cc1)C(=O)O (stereo unspecified)	5%[46.1 µM]	-1%	-6%	6%	-1%	-7%
O=C(CN1CCCN(S(=O)(=O)c2ccc(Br)cc2)CC1)Nc1ccc2c(c1)OCO2	-17%[46.1 µM]	?	1%	11µM*	?	-8%
COc1ccc(C(CC(=O)Nc2ccc(C)cn2)N2Cc3ccccc3C2=O)cc1OC (stereo unspecified)	/	2%	-7%	/	7%	/
CCOC(=O)c1[nH]cnc1C(=O)Nc1cccc(OC)c1	-3%	18%	13%	/	22%	/
CSC(=S)N/N=C/c1ccccc1	20%	-22%	-5%	?	-16%	/
C=CCOC(=O)N[C@H](/C(C(=O)OC)=C(\C)NCc1ccccc1)c1cccc(OC)c1	/	-4%	-3%	3%	0%	-8%
Cc1ccc(S(=O)(=O)N[C@H]2COC(=O)[C@H](C)COC(=O)[C@H](C)NC(=O)C/C=C\[C@H]2C)cc1	/	0%[11.6 µM]	-2%[11.6 µM]	3%[13.5 µM]	1%[11.5 µM]	/
CN(C)c1ccc(NC(=S)NC(=O)/C=C/c2ccco2)cc1	5%	-23%	-13%	5%	?	/
Cc1ccc(-c2nnc(SCc3nc4ccccc4[nH]3)n2Cc2ccco2)cc1	-13%[46.1 µM]	-8%	4%	16µM*	-14%	-29%
CCOC(=O)c1ccc(N2C(=O)c3n[nH]c(-c4cccs4)c3C2c2cccc(F)c2)cc1 (stereo unspecified)	/	?	?	/	1%	/
COc1cc(OC)c(C2=NOC(C(=O)N3CCc4ccccc4C3)C2)cc1Cl (stereo unspecified)	-19%[46.1 µM]	?	-13%	-12%	-11%	11µM*
COc1cccc(S(=O)(=O)c2nc(C)c3c(n2)CCC3)c1	1%	-3%	-3%	6.3µM*	-5%	/
COC(=O)c1ccc(-c2ccc(/C=N/NC(=O)Cc3nnc(N)s3)o2)cc1	-26%	-16%	6%	/	7.9µM*	/
CC(=O)NC1C(c2nc3ccccc3s2)=C(c2ccccc2)C(=O)N1c1ccc(C)cc1 (stereo unspecified)	?	-25%	1%	7.9µM*	?	-24%
O=[N+]([O-])c1ccccc1NCc1c(O)ccc2ccccc12	-5%	13µM*[quencher]	-13%	/	?	/
O=C(NNC(=S)Nc1ccccc1C(F)(F)F)c1cccnc1	1%	-8%	-1%	?	-11%	/
CCCC(=O)C1=C(c2ccc(C)c(C)c2)N(C(=O)CCC)n2c(CC)nnc2S1	/	-18%	-9%	/	?	/
O=C1C(Cl)=C(NS(=O)(=O)c2ccc([N+](=O)[O-])cc2)C(=O)c2ccccc21	?	2.5µM*[quencher]	8.9µM*	/	2µM*	/
CCCC(=O)C1=C(O)C(C(=O)OC)C(C)(C)CC1=Nc1ccc(N)cc1 (stereo unspecified)	-4%[46.1 µM]	-7%	-1%	-11%	-8%	-4%
Cc1cccc(NC(=S)NCCC(C)C)c1	-17%	-2%	-9%	-5%	4%	28µM*
SMILES	NPSR antag	Tau fluor counter	Tau FP inhib	ALDH1A1 inh	Tau ThT inhib	HPGD inh
Cc1ccc(C)c(S(=O)(=O)Nc2ccc(C(=O)NCCc3ccccn3)cc2)c1	-26%	-12%	-11%	-8%	-9%	/
COc1cccc(-c2nnc(SCC(=O)NC3CCCCC3)o2)c1	/	-15%	-12%	/	?	/
O=[N+]([O-])c1ccccc1-c1ccc(C(=S)N2CCN(c3ccccc3)CC2)o1	-3%	?	-7%	/	11µM*	/
COc1ccc(/C=N/NC(=O)c2ccc(-c3ccccc3)cc2)cc1O	-27%	?	7%	?	?	-14%
Cc1nn(-c2ccccc2)c2c1C1(C(=O)N(C(C)C)c3ccccc31)C(C#N)=C(N)O2 (stereo unspecified)	?	?	?	1.1µM*	25µM*	-6%
CCOc1ccc(NC(=S)Nc2ccc(C)c([N+](=O)[O-])c2)cc1	?	32µM*[quencher]	-4%	?	?	-1%
Cc1ccc(C(=O)OCn2nnc3ccccc3c2=O)cc1[N+](=O)[O-]	5%	-21%	-10%	?	-1%	/
COc1ccccc1CNC(=O)CCCc1ccccc1	2%	5%	-2%	2%	-2%	?
CC1(C)Cc2c(sc3c2c(=N)n(Cc2ccco2)c(=O)n3CC(=O)Nc2ccc(Cl)cc2)CO1	2%[46.1 µM]	?	?	20µM*	1%	-21%
CCCOC(=O)c1ccc(NC(=O)CSC2=Nc3ccccc3C3CC=NN23)cc1 (stereo unspecified)	-14%[46.1 µM]	?	?	32µM*	?	?
CCOC(=O)c1nn(-c2ccc(C)c(C)c2)cc1O	0%[46.1 µM]	-20%	1%	?	-16%	-16%
Oc1sc(C=Nc2ccccc2)c2ccccc12	-20%[46.1 µM]	14µM*[quencher]	-7%	22µM*	?	-24%
O=C1CCCN1CCCNCC(=O)N1c2ccccc2Sc2ccccc21	1%[46.1 µM]	-2%	-2%	35µM*	-9%	1%
O=C(c1cccs1)N1CCCC(c2nc3c(nnn3Cc3ccccc3)c(=O)[nH]2)C1 (stereo unspecified)	-17%	4%	-2%	/	/	/
Cc1ccc(S(=O)(=O)NNC(=O)c2sc3nc(C)cc(C)c3c2-n2cccc2)cc1	-21%[46.1 µM]	-15%	7%	0.14µM*	?	-5%
CCOC(=O)N1CCc2c(sc(NCc3sccc3C)c2C(=O)Nc2ccccc2OCC)C1	/	-22%	5%	/	?	/
O=C1SC(SC(=Nc2ccccc2)Nc2ccccc2)C(=O)N1c1ccccc1 (stereo unspecified)	-1%	-21%	0%	25µM*	?	-12%
CCSc1ncc(Cl)c(C(=O)N2CCN(c3ccccc3OC)CC2)n1	/	-19%	-2%	/	-13%	/
CCOC(=O)c1nnc(-c2ccccc2)nc1N1CC(C)OC(C)C1 (stereo unspecified)	-7%	9%	6%	?	9%	/
